HT1080 IDH1KD tx: toxicity to HT-1080 IDH1 knockdown cells (counter line). AID 686971. HT-1080 IDH1 knockdown viability, ATP luminescence, 48 h. Potency, µM (top dose mostly 46.1 µM), without a hit: at the top dose activity, negative = toxicity, usual class: cytotoxic. hit rate 2% among 360,000;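 also: potency is read from the fitted curve at half-maximal effect; 0% = DMSO wells and -100% = cell-free medium wells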
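Assay cells: HT-1080 with IDH1 knockdown, 750 per well, RPMI/5% FBS. Exposure: 48 h at 37 °C following 2 h pre-incubation. Read: CellTiter-Glo luminescence; fitted concentration-response, curve class assigned.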
IL1B secr inh: blocks inflammasome-driven IL-1 beta release; THP-1 LPS/ATP IL-1B secretion, AlphaLISA, 16 h; hits give low values; activity change, % at 57.5 µM; hit rate 4.7% among 360,000; AID 743279; in the data active = activity change below about -50%; inconclusive = mostly about -30% to -49%
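THP-1 cells pretreated 1 hr with compounds (up to 57.5 uM final), then stimulated with LPS (250 ng/mL final) plus ATP (1.25 mM final); secreted IL-1B measured by AlphaLISA after 16 hr, decreased signal indicating inhibition.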
HT1080NT lethal: kills 2HG-producing HT-1080-NT fibrosarcoma cells; AID 686970; hit rate 1.6% among 360,000; HT-1080-NT fibrosarcoma viability, CellTiter-Glo ATP luminescence, 48 h; Potency, µM (titrated, usually from 46.1 µM), for inactives: top-dose activity, negative = less viability, most hits filed as cytotoxic;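 also: NT is the 2HG producing partner of a matched IDH1 knockdown line; potency is read from the fitted curve at half-maximal effect; 0% = DMSO-treated cells and -100% = media-only wells without cells; nearly all actives have a fitted effect of over 55% in size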
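HT-1080-NT fibrosarcoma cells (2HG-overproducing), 750 cells/well in RPMI with 5% FBS, dosed after 2 h and incubated 48 h at 37C. CellTiter-Glo luminescence normalized to DMSO and no-cell wells; concentration-response curves fitted and classed.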
KB-3-1 cytotox: KB-3-1 parental cell cytotoxicity | KB-3-1 viability, CellTiter-Glo ATP luminescence, 72 h | Potency, µM (series often up to 46.1 µM), usual class: cytotoxic | hit rate 1.4% among 400,000 | AID 1347075; also: potency is read from the fitted curve at half-maximal effect; nearly all actives have a fitted effect of over 60% in size
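Using CellTiter-Glo luminescence, growth of non-resistant KB-3-1 adenocarcinoma cells is assessed 72 h after pin-tool compound addition at 37 °C. Normalized responses across the concentration series yield fitted curves.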
KB-V1 cytotox: kills drug-selected multidrug resistant KB-V1 cells. KB-V1 MDR cells viability, CellTiter-Glo, 72 h. Potency, µM (series often up to 46.1 µM), actives largely listed as cytotoxic. hit rate 3.4% among 400,000. AID 1347076; also: potency is read from the fitted curve at half-maximal effect; nearly all actives have a fitted effect of over 60% in size
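In this primary screen, KB-V1 cells overexpressing P-gp are incubated with library compounds (lowest to highest concentration) for 72 h at 37 degrees C before a luminescent ATP viability read.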
* = called active by the depositor; i = inactive; u = inconclusive; x = no result given; [ ] = remark or other dose. Sampled rows, rich in hits. Any-hit rate of the full collection: about 8.8%. Unless noted, calls follow the shape of the dose curve; as a rule, active = well fitted curve in the direction sought with a large enough effect; inconclusive = small, poorly fitted or top-dose-only effect, or another doubt; inactive = no such curve, though single readings can be large; an effect the other way counts as inactive or inconclusive. Unless noted, % is scaled to controls: 0 for no effect and ±100 for the full control effect.

SMILES	HT1080 IDH1KD tx	IL1B secr inh	HT1080NT lethal	KB-3-1 cytotox	KB-V1 cytotox
O=C(Nc1ccc(Oc2ccccc2)cc1)C1CC1	-19%	-20	-6%	u	i
O=C(Nc1ccc(Br)cc1)c1ccc(F)c(S(=O)(=O)NCc2cccs2)c1	u	-55*	u	u	u
O=[N+]([O-])c1cc(CN2CCCCCC2)ccc1O	16%	12	12%	i	u
CCCc1c(-c2cccc(Cl)c2)ncn1CCc1ccccc1OC	u	-21	u	u	15µM*
O=C(NCC(=O)N1CCCCCC1)c1ccc(Br)cc1	-2%	0	6%	i	i
CC1(C)CC(=O)C=C(c2ccc(COC(=O)c3cccc(C(F)(F)F)c3)cc2)C1=O	12%	22	16%	i	i
Cc1cc(S(=O)(=O)Nc2ccc(O)c(Sc3nc4ccccc4s3)c2)ccc1Cl	x	x	x	u	18µM*
CCN(CC)C(=O)[C@H]1CC(CC(=O)NCC23CC4CC(CC(C4)C2)C3)C(=O)N2CCc3c([nH]c4ccc(OC)cc34)[C@]12C (stereo partly drawn)	-29%	-55*	-30%	i	i
O=C(CN1CCC(C(O)(c2ccccc2)c2ccccc2)CC1)Nc1ccccc1	u	-55*	u	i	u
Cc1ccccc1NC(=O)C1C2/C=C\CCCCC21 (stereo not drawn)	-5%	3	0%	i	u
Cc1ccc(C2(C)NC(=O)N(CC(=O)c3ccc(Cl)s3)C2=O)cc1 (stereo not drawn)	0%	-9	2%	i	21µM*
COc1ccc(CC(N)c2csc(NC(=O)Nc3cc(OC)ccc3OC)n2)cc1 (stereo not drawn)	u	0	u	i	i
O=S(OCCN1CCCC1)C(c1ccccc1)c1ccccc1 (stereo not drawn)	u	-90*	-23%	i	u
CCCCN(CC)CCNC(=O)c1cc2c(=O)[nH]c3ccc(C)cc3c2s1	18µM*	-100*	16µM*	u	i
Cc1ccc(C)c(S(=O)(=O)N2CCN(C(=O)CCC(=O)c3cc(C)sc3C)CC2)c1	-15%	-54*	3%	i	u
COc1ccc(C(=O)N2CCN(c3nc(C4CC4)nc4sc(C)c(C)c34)CC2)cc1	-8%	-65*	-8%	u	23µM*
COc1cc(C)ccc1OCCCn1c(-c2ccc(Cl)cc2)nc2ccccc2c1=O	x	x	x	i	u
Cc1ccc(Nc2nc(-c3c(C)nc4ccccn34)cs2)cc1	u	-87*	0.01µM*	0.021µM*	0.16µM*
COc1ccc(N2CCN(CC(O)COC(c3ccc(F)cc3)c3ccc(F)cc3)CC2)cc1 (stereo not drawn)	-4%	-12	u	i	i
COc1ccc(CN(CC(=O)NCc2ccc(F)cc2)C(=O)CCC(=O)Nc2cc(C)ccn2)cc1	-3%	-2	-6%	i	i
CC(C)OCCCNC(=O)c1cn(C)c2ccc(S(=O)(=O)N3CCCC3)cc2c1=O	10%	20	5%	i	u
COc1cc(OC)c(C2=NOC(C(=O)NCc3cccnc3)C2)cc1Cl (stereo not drawn)	u	29	u	u	i
CCOc1cccc(NC(=O)c2cccc(F)c2)c1	3%	13	0%	i	i
CCN1CCN(c2nc(Nc3cccc(C)c3)nc(N)c2[N+](=O)[O-])CC1	-21%	u	-15%	i	4.1µM*
O=C(CSc1ncn[nH]1)Nc1ccc(Cl)c(Cl)c1	-20%	-52*	-14%	i	i
SMILES	HT1080 IDH1KD tx	IL1B secr inh	HT1080NT lethal	KB-3-1 cytotox	KB-V1 cytotox
O=C(CN1C(=O)/C(=C/c2ccccc2Cl)SC1=S)NC1C=CS(=O)(=O)C1 (stereo not drawn)	-2%	-79*	-19%	i	u
Cc1cc(S(=O)(=O)N2CCC(N3CCCCC3)CC2)ccc1-n1cnnn1	1%	-1	-6%	i	i
CN(c1ccccc1)c1nc(N)c(C#N)c(CC#N)c1C#N	u	22	1%	15µM*	7.3µM*
CC(C)(C)C(=O)N1CCN(S(=O)(=O)c2ccc3c(c2)OCCCO3)CC1	-12%	5	-19%	15µM*	u
COc1cc2c(=O)n(Cc3ccccc3Cl)c(=O)n(CC(=O)Nc3ccccc3)c2cc1OC	x	x	x	i	i
O=C(Nc1ccccc1Oc1ccccc1)c1cccc([N+](=O)[O-])c1	-1%	0	-1%	i	18µM*
O=C(COC(=O)c1ccccc1C(=O)c1ccccc1)Nc1ccc(SC(F)F)cc1	u	-77*	-28%	i	i
CCn1cc(CN2CCCC(C(=O)Nc3cccc(-c4cc5ccccc5[nH]4)c3)C2)c(C)n1 (stereo not drawn)	u	-53*	21µM*	i	i
COc1ccc(/C=N/NC(=O)c2cccnc2)cc1CSc1ccccn1	12µM*	60	23µM*	u	u
C=CCSC(=C(C#N)C#N)c1cc2c([nH]1)CCCC2	16µM*	-115*	16µM*	18µM*	u
O=C(Nc1ccc(SC(F)F)cc1)c1ccc2c(=O)n3c(nc2c1)CCC3	-26%	0	3.3µM*	i	i
Cc1ccc2[nH]c(=O)c3cc(C(=O)N(C)C4CCCCC4)sc3c2c1	1%	x	4%	i	i
CC(=O)O[C@H]1[C@H](O)[C@H](Oc2c(O)c(C)c3c4c2[C@@H](C)CC[C@@H]4[C@@H](C)C[C@H]3C=C(C)C)O[C@@H](C)[C@H]1O	u	-77*	u	i	i
CC(=O)c1cccc(NC(=O)c2cnn(-c3cccc(C)c3)c2-n2cccc2)c1	x	x	x	i	i
CC(=O)N(Cc1ccccc1)Cc1cn(CCC#N)nc1-c1cccc([N+](=O)[O-])c1	-6%	15	1%	i	i
CCN(CC)S(=O)(=O)c1ccc(N2CCOCC2)c(NC(=O)c2cc(C)cc(C)c2)c1	-10%	-51*	-1%	i	i
NC(=O)C1CCCN(CC(=O)Nc2cc(S(=O)(=O)N3CCOCC3)ccc2N2CCCC2)C1 (stereo not drawn)	2%	5	0%	i	i
CCN1CCN(c2ncnc3c2c(-c2ccccc2)cn3-c2ccc(F)cc2)CC1	12%	-15	-3%	i	i
COc1ccc(OCC(=O)Nc2nnc(C)s2)cc1	13%	0	17%	i	i
CC1=C(C(=O)OCC2CCCO2)C(c2ccccc2Cl)NC(=O)N1 (stereo not drawn)	6%	-1	14%	i	i
O=C(NS(=O)(=O)Oc1ccc(Cl)cc1)OC[C@@H]1CCCN2CCCC[C@H]12	14%	6	10%	i	i
